The source of these data is PubChem BioAssay (NCATS).

Records with an inconclusive call do not appear. Active and inactive are the calls of the source. Calls come from the whole dose curve; as a rule, active = well fitted curve in the direction sought with a large enough effect; inconclusive = small, poorly fitted or top-dose-only effect, or another doubt; inactive = no such curve, though single readings can be large; an effect the other way counts as inactive or inconclusive.

Assay [1] can be described thus: qHTS of pediatric cancer cell lines to identify multiple opportunities for drug repurposing: Primary screen for BT-37 cells (AID 1347094). Note: potency is the fitted concentration of half-maximal effect. The gist of the method: (§1)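 Luminescence from CellTiter-Glo served as readout of metabolically active cells after 48 h compound exposure. Titrations: MIPE 11-point, from 0.78 nM; NPC 8-point, from 0.59 nM (final). Concentration-response curves came straight from the primary screen.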
On the technique in general: Quantitative high-throughput screening tests each substance at several concentrations.

A short description of assay [2]: qHTS of pediatric cancer cell lines to identify multiple opportunities for drug repurposing: Primary screen for Saos-2 cells (AID 1347097). Note: nearly all actives have a fitted effect of over 40% in size. Note: potency is the fitted concentration of half-maximal effect. A digest of the protocol: as §1
Assay [3] in a line: qHTS of pediatric cancer cell lines to identify multiple opportunities for drug repurposing: Primary screen for BT-12 cells (AID 1347101). Note: nearly all actives have a fitted effect of over 25% in size. Note: potency is the fitted concentration of half-maximal effect. The gist of the method: (§2)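 Cells (500-1,000/well) rested 5 h, then received compounds for 48 h; metabolically active cells were measured by CellTiter-Glo luminescence. Final concentrations spanned up to 46 µM (MIPE, 11-point) or 0.59 nM-46 µM (NPC, 8-point) in primary screens, 11-point in follow-ups.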

The nature of assay [4]: qHTS of pediatric cancer cell lines to identify multiple opportunities for drug repurposing: Primary screen for Rh18 cells (AID 1347102). Note: nearly all actives have a fitted effect of over 65% in size. Note: potency is the fitted concentration of half-maximal effect. The gist of the method:
as §2

Assay [5] can be described thus: qHTS of pediatric cancer cell lines to identify multiple opportunities for drug repurposing: Primary screen for OHS-50 cells (AID 1347103). Note: nearly all actives have a fitted effect of over 40% in size. Note: potency is the fitted concentration of half-maximal effect. A digest of the protocol:
as §2

A short description of assay [6]: qHTS of pediatric cancer cell lines to identify multiple opportunities for drug repurposing: Primary screen for RD cells (AID 1347104). Note: nearly all actives have a fitted effect of over 55% in size. Note: potency is the fitted concentration of half-maximal effect. A digest of the protocol:
as §1

Assay [7] is described as follows: qHTS of pediatric cancer cell lines to identify multiple opportunities for drug repurposing: Primary screen for Rh41 cells (AID 1347108). Note: nearly all actives have a fitted effect of over 70% in size. Note: potency is the fitted concentration of half-maximal effect. The gist of the method:
as §1

Assay [8] in a line: qHTS of pediatric cancer cell lines to identify multiple opportunities for drug repurposing: Primary screen for SK-N-SH cells (AID 1347098). Note: nearly all actives have a fitted effect of over 65% in size. Note: potency is the fitted concentration of half-maximal effect. A digest of the protocol: as §2
A short description of assay [9]: qHTS of pediatric cancer cell lines to identify multiple opportunities for drug repurposing: Primary screen for LAN-5 cells (AID 1347100). Note: potency is the fitted concentration of half-maximal effect. The gist of the method:
as §2

A short description of assay [10]: qHTS of pediatric cancer cell lines to identify multiple opportunities for drug repurposing: Primary screen for control Hh wild type fibroblast cells (AID 1347106). Note: nearly all actives have a fitted effect of over 55% in size. Note: potency is the fitted concentration of half-maximal effect. A digest of the protocol:
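Cells (500-1,000/well) in growth media were settled 5 h at 37 degrees C, then given compounds for 48 h. Viability was read as CellTiter-Glo luminescence. Primary runs used MIPE at 11 points (0.78 nM-46 µM) and NPC at 8 points (0.59 nM-46 µM); follow-ups used 11 points.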

A short description of assay [11]: qHTS of pediatric cancer cell lines to identify multiple opportunities for drug repurposing: Primary screen for Rh30 cells (AID 1347107). Note: nearly all actives have a fitted effect of over 75% in size. Note: potency is the fitted concentration of half-maximal effect. A digest of the protocol: as §2
The nature of assay [12]: qHTS of pediatric cancer cell lines to identify multiple opportunities for drug repurposing: Primary screen for NB-EBc1 cells (AID 1347095). Note: potency is the fitted concentration of half-maximal effect. The gist of the method:
as §1

Assay [13] is described as follows: qHTS of pediatric cancer cell lines to identify multiple opportunities for drug repurposing: Primary screen for U-2 OS cells (AID 1347096). Note: nearly all actives have a fitted effect of over 50% in size. The gist of the method: as §2
The nature of assay [14]: qHTS of pediatric cancer cell lines to identify multiple opportunities for drug repurposing: Primary screen for MG 63 (6-TG R) cells (AID 1347105). Note: nearly all actives have a fitted effect of over 50% in size. Note: potency is the fitted concentration of half-maximal effect. A digest of the protocol:
as §1

Assay [15] can be described thus: qHTS of pediatric cancer cell lines to identify multiple opportunities for drug repurposing: Primary screen for NB1643 cells (AID 1347099). Note: nearly all actives have a fitted effect of over 50% in size. Note: potency is the fitted concentration of half-maximal effect. The gist of the method: as §1
Assay [16] is described as follows: qHTS of pediatric cancer cell lines to identify multiple opportunities for drug repurposing: Confirmatory screen for A673 cells (AID 1347110).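 Note: cells exposed to compound for 48 h before the viability read; nearly all actives have a fitted effect of over 65% in size.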 Note: potency is the fitted concentration of half-maximal effect. The gist of the method: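 A673 cells seeded at 500-1,000 cells/well, rested 5 h, then dosed; primary MIPE 11-point (0.78 nM to 46 µM), NPC (0.59 nM to 46 µM); confirmatory 11-point. CellTiter-Glo luminescence after 48 h.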

The nature of assay [17]: qHTS of pediatric cancer cell lines to identify multiple opportunities for drug repurposing: Confirmatory screen for BT-12 cells (AID 1347112). Note: nearly all actives have a fitted effect of over 55% in size. Note: potency is the fitted concentration of half-maximal effect. A digest of the protocol:
as §2

Assay [18] can be described thus: qHTS of pediatric cancer cell lines to identify multiple opportunities for drug repurposing: Confirmatory screen for LAN-5 cells (AID 1347113). Note: nearly all actives have a fitted effect of over 65% in size. Note: potency is the fitted concentration of half-maximal effect. The gist of the method: as §2
The nature of assay [19]: qHTS of pediatric cancer cell lines to identify multiple opportunities for drug repurposing: Confirmatory screen for NB1643 cells (AID 1347109). Note: nearly all actives have a fitted effect of over 45% in size. Note: potency is the fitted concentration of half-maximal effect. The gist of the method:
as §2

Assay [20] in a line: qHTS of pediatric cancer cell lines to identify multiple opportunities for drug repurposing: Confirmatory screen for SK-N-MC cells (AID 1347111).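 Note: potency is the fitted concentration of half-maximal effect; cells exposed to compound for 48 h before the readout; nearly all actives have a fitted effect of over 70% in size.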 A digest of the protocol:
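Seed 500-1,000 cells/well; rest 5 h at 37 degrees C. Pin-transfer compounds, 11-point titration. Incubate 48 h. Add CellTiter-Glo, 15 min RT, read luminescence.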

In the case of `CC(=O)N(C)C1(c2ccccc2)CCN(CCC[C@]2(c3ccc(Cl)c(Cl)c3)CCCN(C(=O)c3ccccc3)C2)CC1`, the Potency in [1] was 30.6 µM (active); in assay [2] it was 33.2 µM (active); in [3] it was 27.3 µM (active); in [4] it was 26.4 µM (active); in assay [5], 24.3 µM (active); in assay [6], 18.7 µM (active). In addition, the Potency in assay [7] was 18.7 µM (active).
Turning to `O=c1c(-c2ccc(O)cc2)coc2cc(O[C@@H]3O[C@H](CO)[C@H](O)[C@H](O)[C@H]3O)ccc12`, the Potency result in assay [1], in assay [2], in assay [8], in assay [9], in assay [3] and in assay [4] was “inactive” each time. For the same compound, the Potency result in assay [5], in assay [6], in [10] and in assay [11] was “inactive” each time.
Regarding `CC=CC[C@@H](C)C(=O)[C@H]1C(=O)N[C@@H](C(C)C)C(=O)N(C)CC(=O)N(C)[C@@H](CC(C)C)C(=O)N[C@@H](C(C)C)C(=O)N(C)[C@@H](CC(C)C)C(=O)N[C@@H](C)C(=O)N[C@H](C)C(=O)N(C)[C@@H](CC(C)C)C(=O)N(C)[C@@H](CC(C)C)C(=O)N(C)[C@@H](C(C)C)C(=O)N1C`, the Potency result in [12], in [13], in assay [4], in assay [6], in assay [14] and in [10] was “inactive” throughout. In assay [11], the Potency entry is “inactive”. The figures for the Potency in assay [2], in assay [8] and in assay [5] were 18.7 µM (active), 30.4 µM (active) and 24.3 µM (active), respectively.
As for `O=C1NC(=O)C(=Cc2ccc3nccnc3c2)S1`, the Potency is 4.57 µM (active) in assay [12]; 8.12 µM (active) in [2]; 7.24 µM (active) in assay [15]; 4.21 µM (active) in assay [5]; 5.12 µM (active) in assay [14]. For the same compound, the Potency entry in assay [13], in [8], in assay [10] and in assay [7] was “inactive” each time.
Take `CO[C@H]1C[C@@H]2CC[C@@H](C)[C@@](O)(O2)C(=O)C(=O)N2CCCC[C@@H]2C(=O)O[C@H]([C@H](C)C[C@@H]2CC[C@H](OCCO)[C@H](OC)C2)CC(=O)[C@H](C)C=C(C)[C@@H](O)[C@@H](OC)C(=O)[C@H](C)C[C@H](C)C=CC=CC=C1C`: the Potency in assay [1] was 10.9 µM (active); in assay [2], 3.32 µM (active); in assay [5] it was 6.11 µM (active); in assay [7], 1.18 µM (active). Also, the Potency result in assay [15], in [14], in assay [11], in assay [16] and in assay [17] was “inactive” in each case.
`O=c1cc(-c2ccc(O)cc2)oc2cc(O)cc(O)c12`: the Potency was 3.06 µM (active) in assay [1]; 14.8 µM (active) in assay [2]; 0.469 µM (active) in assay [15]; 3.32 µM (active) in assay [9]; 3.43 µM (active) in [3]; 2.35 µM (active) in [4]. In addition, the Potency is 3.06 µM (active) in [5] and 2.96 µM (active) in [6]. Also, the Potency result in assay [10] and in assay [18] was “inactive” throughout.
`C[N+]1(C)[C@@H]2CC(OC(=O)[C@H](CO)c3ccccc3)C[C@H]1[C@H]1O[C@@H]12` (some centres not stated): the Potency result in assay [1], in assay [2], in [8], in assay [9], in assay [3] and in assay [4] was “inactive” each time. In addition, the Potency result in [5], in [6], in assay [10], in [11] and in assay [7] was “inactive” throughout.
For `C=C1C(=O)OC(CCCCCCCC)C1C(=O)O` (configuration not stated), the Potency entry in assay [1], in assay [13], in assay [15], in [9], in assay [3] and in assay [4] was “inactive” each time. Moreover, the Potency result in [5], in assay [6], in assay [14], in [10], in assay [11] and in [7] was “inactive” throughout.
Take `COc1cc(N2CCC(N3CCN(C)CC3)CC2)ccc1Nc1ncc(Cl)c(Nc2ccccc2S(=O)(=O)C(C)C)n1`: the Potency entry in assay [1] and in assay [13] was “inactive” each time. For the same compound, the Potency in assay [8] was 4.82 µM (active); in [10] it was 29.6 µM (active); in assay [11], 1.05 µM (active); in [19], 1.04 µM (active); in assay [16], 3.29 µM (active); in [20], 0.657 µM (active). For the same compound, in assay [18], the Potency is 0.185 µM (active).
As to `Cc1cc(OCCCc2c(C(=O)O)n(Cc3cccnc3)c3c(-c4c(COc5ccc(N6CCN([S+](C)(=O)[O-])CC6)cc5)nn(C)c4C)cccc23)cc(C)c1Cl`, the Potency in assay [12] is 23.5 µM (active); in [2], 18.7 µM (active); in assay [15] it was 23.5 µM (active); in [6], 29.6 µM (active); in [14], 29.6 µM (active); in [19] it was 16.5 µM (active). Also, the Potency in assay [20] is 20.8 µM (active). In addition, the Potency result in [13] and in [10] was “inactive” each time.
For `COc1cc2ncnc(-n3nc(-c4ccccn4)nc3N)c2cc1OC`, the Potency in assay [12] was 14.8 µM (active); in assay [2] it was 4.69 µM (active); in assay [15], 4.69 µM (active); in [5], 2.17 µM (active). Moreover, the Potency entry in assay [13] and in assay [7] was “inactive” in each case.
For the compound `COc1ccc(Cc2ccc(NC(N)=O)cc2)cc1-c1cccc(Cl)c1`, the Potency result in [12], in assay [13], in assay [2], in assay [3], in [4] and in assay [6] was “inactive” throughout. Also, the Potency result in assay [14], in assay [10] and in [11] was “inactive” each time. Besides, in assay [15], the Potency was 16.6 µM (active).
As to `COc1ccc(C2CC(c3ccccc3)=NN2c2ccc(S(N)(=O)=O)cc2)cc1` (configuration not stated), the Potency was 12.2 µM (active) in assay [1], 16.6 µM (active) in assay [2] and 21.7 µM (active) in assay [3]. Further, the Potency result in assay [8], in [4], in assay [14] and in [10] was “inactive” throughout.
Consider `COc1ccc(-n2c(C)c([N+](=O)[O-])c3ccc(O)cc32)cc1`, for which the Potency entry in [12], in [13], in [2], in assay [9], in assay [4] and in [5] was “inactive” each time. For the same compound, in assay [10], the Potency result is “inactive”. Moreover, the Potency is 19.2 µM (active) in assay [8] and 5.9 µM (active) in [15].
Regarding `COc1ccc2c3c1OC1C[C@@H](O)C=C[C@@]31CCN(C)C2` (some centres not stated), the Potency entry in assay [1], in [2], in assay [9], in [3], in assay [4] and in [5] was “inactive” throughout. The Potency entry in [14] and in assay [10] was “inactive” each time.
For the compound `CCCCCNC(=O)N1CCC(CN(Cc2ccc(Cl)cc2)Cc2ccc([N+](=O)[O-])s2)C1` (configuration not stated), the Potency in assay [12] is 26.4 µM (active); in assay [5], 24.3 µM (active); in assay [6], 29.6 µM (active). For the same compound, the Potency result in assay [8] and in [10] was “inactive” in each case.
For `c1ccc2c(Cc3c[nH]c4ccccc34)c[nH]c2c1`, the Potency entry in assay [13] is “inactive”. Also, the Potency in assay [2] was 18.7 µM (active); in [8] it was 9.61 µM (active); in assay [15], 4.18 µM (active); in [9], 23.5 µM (active); in assay [6], 14.8 µM (active); in assay [14] it was 5.9 µM (active). In addition, the Potency in [10] is 4.69 µM (active); in assay [7], 14.8 µM (active).
With `O=C(O)CCC1CCC(c2cc(F)ccc2F)(S(=O)(=O)c2ccc(Cl)cc2)CC1` (configuration not stated), the Potency result in assay [12], in assay [8], in assay [10], in assay [11] and in assay [19] was “inactive” in each case. Also, the Potency in [15] was 2.35 µM (active); in assay [9], 2.35 µM (active); in [6], 14.8 µM (active); in assay [14], 9.35 µM (active); in assay [7], 5.9 µM (active); in assay [20], 20.8 µM (active). In addition, the Potency in [17] is 26.1 µM (active).
